The values below come from article PMC4336329 (PLoS ONE, 2015).

The campaign covered roughly 310,000 compounds. About 14,000 (4.5%) showed an effect of 50% or more. Effects have a minus sign here. The sample as a whole holds a higher share of strong results than the screen did.
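Note: peak tail current of the secondary pulse compared with the same well before compound.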

Chain of human ether-à-go-go-related gene (hERG) potassium channel (Q12809 whole entry, looked up): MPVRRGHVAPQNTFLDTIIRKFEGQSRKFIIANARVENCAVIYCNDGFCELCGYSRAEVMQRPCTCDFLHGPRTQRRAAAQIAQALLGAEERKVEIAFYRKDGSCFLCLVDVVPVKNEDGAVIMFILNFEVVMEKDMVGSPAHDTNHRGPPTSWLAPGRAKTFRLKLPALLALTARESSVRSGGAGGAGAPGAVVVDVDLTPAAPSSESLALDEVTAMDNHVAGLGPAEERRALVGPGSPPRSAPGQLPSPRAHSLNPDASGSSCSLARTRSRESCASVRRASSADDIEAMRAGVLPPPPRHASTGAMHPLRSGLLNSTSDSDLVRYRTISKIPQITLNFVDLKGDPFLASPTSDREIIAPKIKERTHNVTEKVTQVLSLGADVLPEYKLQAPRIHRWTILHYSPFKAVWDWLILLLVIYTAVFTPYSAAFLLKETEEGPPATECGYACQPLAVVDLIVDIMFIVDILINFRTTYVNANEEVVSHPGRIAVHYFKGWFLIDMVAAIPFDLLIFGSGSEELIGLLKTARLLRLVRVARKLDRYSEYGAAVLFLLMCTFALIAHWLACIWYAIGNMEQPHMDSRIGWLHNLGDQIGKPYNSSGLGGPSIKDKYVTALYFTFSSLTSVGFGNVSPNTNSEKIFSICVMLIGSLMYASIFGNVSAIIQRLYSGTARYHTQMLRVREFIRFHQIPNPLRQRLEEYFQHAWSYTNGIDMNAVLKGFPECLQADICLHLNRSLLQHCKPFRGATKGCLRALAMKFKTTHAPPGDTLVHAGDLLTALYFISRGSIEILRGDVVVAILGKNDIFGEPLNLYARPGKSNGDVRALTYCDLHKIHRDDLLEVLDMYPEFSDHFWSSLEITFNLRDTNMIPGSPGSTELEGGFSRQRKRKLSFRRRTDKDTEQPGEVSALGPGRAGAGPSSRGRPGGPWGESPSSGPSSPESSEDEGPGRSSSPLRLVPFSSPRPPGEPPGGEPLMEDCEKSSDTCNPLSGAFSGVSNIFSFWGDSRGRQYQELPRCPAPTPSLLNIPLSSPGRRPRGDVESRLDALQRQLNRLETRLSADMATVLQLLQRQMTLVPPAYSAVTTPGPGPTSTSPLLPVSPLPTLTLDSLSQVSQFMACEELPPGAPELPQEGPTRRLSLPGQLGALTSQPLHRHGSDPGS

The experiment has as its target human ether-à-go-go-related gene (hERG) potassium channel (human, UniProt Q12809). In words: primary screen, population patch clamp on CHO cells stably expressing hERG; higher = less effect of the substance.
As for `CCC(C)COC(=O)C(C#N)c1nc2ccccc2nc1N1CCCCC1` (stereo not drawn), the “hERG current change (%, negative = inhibition) at 10uM” value is on record as -1.25%.

As for `COc1ccc(N=C2SC(CC(=O)Nc3ccccc3)C(=O)N2CCc2ccccn2)cc1` (stereo not drawn), the “hERG current change (%, negative = inhibition) at 10uM” value came to -32.6%.

On to `C=CCN1C=C2C(=O)C(C)(OC(=O)CCc3ccccc3)C(=O)C=C2C=C1c1ccc(C#N)cc1` (stereo not drawn), for which the “hERG current change (%, negative = inhibition) at 10uM” value is -28.8%.

`COC(=O)c1ccc(-n2c(C)cc(C(=O)CSc3cccc[n+]3[O-])c2C)cc1`: the “hERG current change (%, negative = inhibition) at 10uM” value is 21.2%.

As for `CCN1/C(=C/c2ccc3ccc(C)cc3[n+]2CC)Sc2ccccc21.[I-]`, the “hERG current change (%, negative = inhibition) at 10uM” value was -81.1%.

As for `CC[C@]12CCCN3CCc4c(n(c5ccccc45)[C@@](O)(C(=O)OC)C1)[C@@H]32`, the “hERG current change (%, negative = inhibition) at 10uM” value is listed as -80.9%.

On to `CNC(=S)N(CCO)Cc1cc2cc3c(cc2[nH]c1=O)OCO3`, for which the “hERG current change (%, negative = inhibition) at 10uM” value was 24%.

Take `CCN1CCc2c(C#N)c(NCc3ccccc3)nc(NCCO)c2C1`: the “hERG current change (%, negative = inhibition) at 10uM” value is -51.6%.

Consider `COCCCn1c(SCC(=O)O)nc2cc(OC)c(OC)cc2c1=N`, for which the “hERG current change (%, negative = inhibition) at 10uM” value is 9.07%.

As for `Cc1ccc(Cl)cc1N1CCN(C(=O)C2CCN(c3nnc(-n4cccc4)s3)CC2)CC1`, the “hERG current change (%, negative = inhibition) at 10uM” value was -16.4%.

Regarding `CC(=O)n1cc(/C=N/NC(N)=S)c2ccccc21`, the “hERG current change (%, negative = inhibition) at 10uM” value is -18.4%.

As to `CN(C)CCN(C(=O)c1cccs1)c1nc2cc3c(cc2s1)OCCO3.Cl`, the “hERG current change (%, negative = inhibition) at 10uM” value is given as -23.6%.

With `COc1cc(/C=N/N2CCCCC2)cc([N+](=O)[O-])c1O`, the “hERG current change (%, negative = inhibition) at 10uM” value came to 20.8%.

Regarding `CC(=O)O[C@H]1CC[C@H]2[C@@H]3CCc4cc(O)ccc4[C@H]3CC[C@]12C`, the “hERG current change (%, negative = inhibition) at 10uM” value was found to be -5.79%.

With `COc1ccccc1C(=O)NCC(=O)N1CC=C(c2ccccc2)CC1`, the “hERG current change (%, negative = inhibition) at 10uM” value turned out to be 6.76%.

For `CCC(=O)N1CCN(c2ccc(NC(=S)NC(=O)c3cccc([N+](=O)[O-])c3)cc2)CC1`, the “hERG current change (%, negative = inhibition) at 10uM” value is recorded as 2.13%.

For the molecule `N#Cc1cc2ccccc2nc1SCC(=O)NC1CC1`, the “hERG current change (%, negative = inhibition) at 10uM” value is recorded as 4.58%.

In the case of `CCOc1ccccc1NC(=O)c1ccc(S(=O)(=O)N2CCOCC2)cc1`, the “hERG current change (%, negative = inhibition) at 10uM” value is -2.46%.

Turning to `Cc1cccc(C)c1NC(=O)C1c2cccc[n+]2CC(=O)N1Cc1cccs1.[I-]` (stereo not drawn), the “hERG current change (%, negative = inhibition) at 10uM” value is 4.89%.

Turning to `CC(=O)N1CCN(S(=O)(=O)c2ccc3c(c2)OCCO3)CC1`, the “hERG current change (%, negative = inhibition) at 10uM” value was found to be 10.5%.

For `CCOC(=O)N1CCN(C(=O)Cn2ccc3c(OC)cccc3c2=O)CC1`, the “hERG current change (%, negative = inhibition) at 10uM” value is 6.78%.

Take `COc1ccc(F)cc1S(=O)(=O)NCC(c1ccc2c(c1)OCO2)N1CCN(C)CC1` (stereo not drawn): the “hERG current change (%, negative = inhibition) at 10uM” value was determined as -45.6%.

For `CCS(=O)(=O)N1CCC(C(=O)NCCN2CCN(Cc3ccccc3)CC2)CC1`, the “hERG current change (%, negative = inhibition) at 10uM” value was 2.07%.

As to `O=c1c2cnn(-c3ccccc3)c2ncn1Cc1ccco1`, the “hERG current change (%, negative = inhibition) at 10uM” value was -7.57%.

As for `C/C(=N\NC(=O)C(C)Nc1cccc(Cl)c1)c1ccc([N+](=O)[O-])cc1` (stereo not drawn), the “hERG current change (%, negative = inhibition) at 10uM” value is reported as -50.5%.

As to `Cc1nn2c(NCc3cccnc3)c3c(nc2c1-c1ccccc1)CCC3`, the “hERG current change (%, negative = inhibition) at 10uM” value is -34.2%.

On to `Cc1ccc(S(=O)(=O)NCCC(=O)N2CCN(Cc3ccccc3)CC2)cc1`, for which the “hERG current change (%, negative = inhibition) at 10uM” value worked out at 11%.

With `CCN1CCN(CCn2c(=S)[nH]c3ccccc3c2=O)CC1`, the “hERG current change (%, negative = inhibition) at 10uM” value is listed as -10.5%.

Turning to `CC(=O)NCCC(=O)N1CCCC(CNC(=O)c2ccc(-c3ccccc3)cc2)C1` (stereo not drawn), the “hERG current change (%, negative = inhibition) at 10uM” value is reported as -0.511%.

Consider `Cc1ccc(-c2csc(NC(=O)C[n+]3cc(-c4ccc(C)cc4)n4c3CCC4)n2)cc1.[Cl-]`, for which the “hERG current change (%, negative = inhibition) at 10uM” value is recorded as -72.5%.

As to `CCCCCCCN1C(Nc2ccccc2)=NC[C@@H]1C`, the “hERG current change (%, negative = inhibition) at 10uM” value is recorded as -68%.

For `CCc1ccc(Nc2n[n+](-c3ccccc3)c(-c3cc(OC)c(OC)cc3Br)s2)cc1.[Cl-]`, the “hERG current change (%, negative = inhibition) at 10uM” value is recorded as -55%.

In the case of `O=C(c1ncn(Cc2ccccc2)c1C(=O)N1CCc2ccccc2C1)N1CCc2ccccc2C1`, the “hERG current change (%, negative = inhibition) at 10uM” value was -30.4%.

Regarding `CCOc1cc2c(cc1OCC)-n1cccc1C(c1ccc(C)cc1C)NC2.Cl` (stereo not drawn), the “hERG current change (%, negative = inhibition) at 10uM” value amounted to -0.599%.

Take `Cn1ncc2c(NCc3ccccc3)ncnc21`: the “hERG current change (%, negative = inhibition) at 10uM” value is listed as -11%.

Take `CCc1ccc(Nc2n[n+](-c3ccccc3)c(-c3c(Cl)cccc3Cl)s2)cc1.[Cl-]`: the “hERG current change (%, negative = inhibition) at 10uM” value is -27.5%.

`COC(=O)CSc1ccc2nnc(CCNS(=O)(=O)c3ccccc3)n2n1`: the “hERG current change (%, negative = inhibition) at 10uM” value was 24.3%.

Consider `CCOc1ccc(OCCSc2nc(N)cc(=O)[nH]2)cc1`, for which the “hERG current change (%, negative = inhibition) at 10uM” value is listed as 1.58%.

`CC(C)Nc1ccc(-n2nc3ccccc3[n+]2[O-])cc1`: the “hERG current change (%, negative = inhibition) at 10uM” value is given as 6.09%.

With `O=C1CCc2cc(S(=O)(=O)N3CCC(C(=O)NC4CCCC4)CC3)ccc2N1`, the “hERG current change (%, negative = inhibition) at 10uM” value was -4.68%.

Consider `O=C(c1cccc(-n2cccc2)c1)N1CCN(S(=O)(=O)c2ccc(F)cc2)CC1`, for which the “hERG current change (%, negative = inhibition) at 10uM” value was -34.7%.

`O=C(N/N=C/c1cn(-c2cccs2)nc1-c1ccccc1)c1ccc(O)cc1`: the “hERG current change (%, negative = inhibition) at 10uM” value turned out to be 13.8%.

In the case of `O=C(NCCN1CCN(C(=O)c2cccc(Br)c2)CC1)C(=O)Nc1ccc(Br)cc1`, the “hERG current change (%, negative = inhibition) at 10uM” value was -42.1%.

As to `CCCN(CCC)CCCNC(=O)c1ccc2c(Cl)c3c(nc2c1)CCC3`, the “hERG current change (%, negative = inhibition) at 10uM” value is reported as -29.1%.

For the molecule `CCOc1ccc(CN2CCN(C(=O)c3ccco3)CC2)cc1.O=C(O)C(=O)O`, the “hERG current change (%, negative = inhibition) at 10uM” value was -26.8%.

With `CC(C)c1cc(CN2CCN(Cc3ccc(F)c(F)c3)C(CCO)C2)[nH]n1` (stereo not drawn), the “hERG current change (%, negative = inhibition) at 10uM” value is recorded as -52.4%.

`COc1ccc(OC)c(CN2CCC(Cc3ccccc3)CC2)c1.O=C(O)C(=O)O`: the “hERG current change (%, negative = inhibition) at 10uM” value is -69.4%.

For the molecule `COc1ccc(-c2nnc(CSc3nc4ccccc4c(=O)n3C)o2)cc1OC`, the “hERG current change (%, negative = inhibition) at 10uM” value is on record as -4.89%.

With `CCc1ccc(-c2cc(C)no2)cc1S(=O)(=O)N1CCN(c2ccccc2)CC1`, the “hERG current change (%, negative = inhibition) at 10uM” value is on record as 3.41%.

`CNc1ccc(Br)cc(C(=O)/C=C/c2cccc(OC)c2)c1=O`: the “hERG current change (%, negative = inhibition) at 10uM” value is -1.19%.

As to `Cc1ccc(C(=O)n2cnnc2N)cc1C`, the “hERG current change (%, negative = inhibition) at 10uM” value is -0.0756%.

Take `Cc1cccc(C(=O)OCC(=O)c2ccc(CC(=O)N3CCOCC3)s2)c1C`: the “hERG current change (%, negative = inhibition) at 10uM” value was -52.4%.

On to `CCN1CCN(C(=O)CN(c2cc(OC)ccc2OC)S(C)(=O)=O)CC1`, for which the “hERG current change (%, negative = inhibition) at 10uM” value is recorded as 16.2%.

With `Cc1ccc(O)c(-c2cc(-c3cccc(F)c3)n[nH]2)c1`, the “hERG current change (%, negative = inhibition) at 10uM” value is listed as 23.6%.

As for `Cn1c(SCC(=O)Nc2ccc(F)cc2)nnc1C1CC1`, the “hERG current change (%, negative = inhibition) at 10uM” value amounted to 4.27%.

As to `COc1ccc(NC(=O)C2CCCN(S(=O)(=O)c3ccc4[nH]c(=O)ccc4c3)C2)cc1` (stereo not drawn), the “hERG current change (%, negative = inhibition) at 10uM” value is 9.08%.

In the case of `CC(=O)NC(Cc1ccc(F)c(F)c1)C(=O)NC1CCN(C(=O)c2ccc(Cl)cc2)CC1` (stereo not drawn), the “hERG current change (%, negative = inhibition) at 10uM” value is -56.9%.

Take `O=c1nc(N2CCOCC2)ccn1-c1nc(-c2ccccc2)oc1-c1ccccc1`: the “hERG current change (%, negative = inhibition) at 10uM” value came out at -9.71%.

As for `CCOC(=O)c1c(CN2CCN(CCO)CC2)n(C)c2cc(Br)c(OC)cc12`, the “hERG current change (%, negative = inhibition) at 10uM” value is -11.3%.

As for `COCC(C)N=C1NN=C(c2cc(C)n(Cc3ccccc3Cl)c2C)CS1` (stereo not drawn), the “hERG current change (%, negative = inhibition) at 10uM” value was -9.9%.
